# Test results as given in PubChem BioAssay (NCI).
# About 79,000 compounds went through this panel and 15% of them were active in at least one assay; those are over-represented in the sample as a whole. A number with no mark means an inactive call. Calls of active or inactive are those of the source. Cut-off read from the data, not from the text of the source: active = growth inhibition above about 70%; inactive = the rest.
# What was measured:
# [1] = NCI Yeast Anticancer Drug Screen. Data for the rad50 strain (AID 155);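 note: 0% = growth of vehicle-only cultures of the same strain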; conditions: S. cerevisiae rad50 strain growth inhibition, active compounds read high
# In short: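 A DNA repair-deficient yeast mutant serves as the test organism; compound-induced growth inhibition is calculated against vehicle-treated cells.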
# [2] = NCI Yeast Anticancer Drug Screen. Data for the mec2-1 strain (AID 157); conditions: S. cerevisiae mec2-1 strain, active compounds read high
# In short: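 Test agents were screened against the mec2-1 yeast strain, with defined DNA repair or cell cycle alteration. Growth was scored as inhibition against vehicle-only controls.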
# [3] = NCI Yeast Anticancer Drug Screen. Data for the sgs1 mgt1 strain (AID 161);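 note: 0% = growth of cultures given vehicle only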; conditions: S. cerevisiae sgs1 mgt1 strain, active compounds read high
# In short: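 Test agents were incubated with a DNA-repair-mutant yeast strain. Growth was then read and compared against vehicle-treated controls.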
# [4] = NCI Yeast Anticancer Drug Screen. Data for the cln2 rad14 strain (AID 165);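 note: 0% = growth equal to vehicle treated cultures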; conditions: S. cerevisiae cln2 rad14 strain, active compounds read high
# In short: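 Growth of compound-exposed yeast (cln2 rad14 genotype) measured and expressed as inhibition relative to vehicle.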
# [5] = NCI Yeast Anticancer Drug Screen. Data for the bub3 strain (AID 167); conditions: S. cerevisiae bub3 mutant strain, active compounds read high
# In short: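 Inhibition values come from growth of compound-treated mutant yeast normalised to vehicle-treated controls.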
# [6] = NCI Yeast Anticancer Drug Screen. Data for the mlh1 rad18 strain (AID 175); conditions: S. cerevisiae mlh1 rad18 strain growth inhibition, active compounds read high
# In short: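 In this whole-cell yeast screen, a strain with altered DNA damage repair is challenged with compound, and its growth is measured against matched vehicle-treated controls.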
# [7] = at 5.0 µM (retest, dose inferred, filed as 0.5)
# [8] = at 50.0 µM (retest, dose inferred, filed as 5.0)
SMILES,"growth inhibition [1, 7] [%]","growth inhibition [1, 8]",growth inhibition ([1]; at 50.0 µM),"growth inhibition [2, 7] [%]","growth inhibition [2, 8]",growth inhibition ([2]; at 50.0 µM),"growth inhibition [3, 7] [%]","growth inhibition [3, 8]",growth inhibition ([3]; at 50.0 µM),"growth inhibition [4, 7] [%]","growth inhibition [4, 8]",growth inhibition ([4]; at 50.0 µM),"growth inhibition [5, 7] [%]","growth inhibition [5, 8]",growth inhibition ([5]; at 50.0 µM),"growth inhibition [6, 7] [%]","growth inhibition [6, 8]",growth inhibition ([6]; at 50.0 µM)
O.O.O=C(O)C(O)C(O)C(OC1OC(CO)C(O)C(O)C1O)C(O)CO.O=C(O)C(O)C(O)C(OC1OC(CO)C(O)C(O)C1O)C(O)CO.[NH-]C1CCCCC1[NH-].[Pt+2] (configuration not stated),-6,39%,95.1% (active),-6,21%,99.6% (active),0,50%,99.7% (active),2,12%,73.2% (active),-2,-2%,99.4% (active),-6,32%,99.2% (active)
CCOC(=O)C[n+]1c(C)cc(-c2ccccc2)cc1C,-2,1%,13.6%,7,-15%,6.3%,-1,-3%,12.2%,-1,2%,28.1%,24,-4%,14.2%,9,21%,7.55%
Cc1cc2c(cc1C)[n+](=O)c(C(=O)C/C(=N/NC(=O)CC#N)C(=O)Nc1ccccc1C(F)(F)F)c(C)n2[O-],53,53%,92.4% (active),57,57%,91% (active),58,58%,91.8% (active),38,38%,91.5% (active),46,46%,94% (active),54,54%,90.8% (active)
O=C(c1ccccc1)C1OC1c1ccccc1Cl (configuration not stated),1,40%,-13.7%,-4,21%,-4.4%,7,54%,-12.7%,4,23%,-52.2%,3,61%,-3.7%,12,78% (active),-9%
CC(C)(N=Nc1ccc([N+](=O)[O-])cc1)[N+](=O)[O-],26,97% (active),95.8% (active),12,99% (active),53.6%,18,98% (active),83.3% (active),15,99% (active),97.2% (active),21,99% (active),47.4%,23,99% (active),96.7% (active)
C/C(CCSCc1ccccc1)=N/NC(N)=S,6,44%,41.8%,4,65%,55.9%,6,78% (active),63.9%,-5,45%,33.2%,-1,65%,54.1%,7,76% (active),66.7%
Cc1cc(=O)oc2c(C)c3oc(CBr)cc3cc12,-11,79% (active),54.1%,4,67%,62.7%,-17,64%,69.8%,32,56%,66.2%,-4,67%,65.4%,-2,75% (active),63.1%
CN1C=CC(C(O)(c2ccccc2)c2ccccc2)CC1 (configuration not stated),-2,1%,1.25%,-6,8%,19.3%,2,0%,10%,-5,4%,51.6%,-5,-3%,16.7%,-4,5%,22.8%
CC(=O)Oc1c(Cl)cc(Cl)cc1C(c1cc(Cl)cc(Cl)c1OC(C)=O)C(Cl)(Cl)Cl,6,31%,90.8% (active),2,25%,98.3% (active),-1,-5%,83.9% (active),-10,2%,82.8% (active),-3,20%,98.3% (active),-2,23%,95.5% (active)
